From PubChem BioAssay
Most compounds without a hit are left out; they make up all but 6.3% or so of the library.
TGFb SMAD3 inh: qHTS for Inhibitors of TGF-b | HepG2 CAGA-GFP TGF-b/SMAD3 reporter, GFP fluorescence, 18 h; TGF-beta stimulated, 500 pg/mL final | Potency, µM (highest dose often 46.1 µM), usual class: inhibitors | 410,000 compounds, 1.2% hits | AID 588855, 2011; note: nearly all actives have a fitted effect of over 65% in size
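Using HEPG2 CAGA-GFP reporter cells at 1000 cells/well, we pinned test compounds, stimulated with recombinant TGF-beta (500 pg/mL final) and measured total well GFP after 18 h.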
HepG2 viability: qHTS for Inhibitors of TGF-b: Cytotox Counterscreen; HepG2 CAGA-GFP viability, ATP luminescence, 18 h; Potency, µM (top dose mostly 46.1 µM), usual class: cytotoxic; 410,000 compounds, 0.76% hits; AID 588856, 2011
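HepG2 CAGA-GFP cells (1000/well, DMEM with 1% FBS) received compound, then TGF-beta at 500 pg/mL final, and were incubated 18 hours at 37 degrees C. Viability was read by CellTiter-Glo luminescence. Media-only wells were set as complete cell-killing and DMSO as no toxicity.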
VP16 counter: VP16 counterscreen qHTS for inhibitors of ROR gamma transcriptional activity; Drosophila S2 Gal4-VP16 UAS-luciferase, luminescence, 20 h; AID 2546, 2010; Potency, µM (series often up to 53.6 µM), usual class: inhibitors; 310,000 compounds, 3.5% hits;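 note: Gal4-VP16 expression switched on by copper sulfate through the metallothionein promoter; nearly all actives have a fitted effect of over 50% in size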
S2 tox: Viability Counterscreen for Primary qHTS for Inhibitors of ATXN expression; S2 cells (HEK-293 line with an ATXN2-luciferase reporter) viability, CellTiter-Fluor protease fluorescence, 24 h; Potency, µM (titrated, usually from 56.7 µM), most hits filed as cytotoxic; 400,000 compounds, 0.49% hits; AID 651635, 2014; note: nearly all actives have a fitted effect of over 40% in size
RORgamma inh: qHTS for inhibitors of ROR gamma transcriptional activity; Nuclear receptor ROR-gamma (Mus musculus), P51450; Potency, µM (highest dose often 53.6 µM), most hits filed as inhibitors; Drosophila S2 Gal4-RORgamma UAS-luciferase reporter, 20 h; 310,000 compounds, 5.4% hits; AID 2551, 2010; note: nearly all actives have a fitted effect of over 60% in size
Target sequence (P51450 whole entry, looked up, the tested form may be a part): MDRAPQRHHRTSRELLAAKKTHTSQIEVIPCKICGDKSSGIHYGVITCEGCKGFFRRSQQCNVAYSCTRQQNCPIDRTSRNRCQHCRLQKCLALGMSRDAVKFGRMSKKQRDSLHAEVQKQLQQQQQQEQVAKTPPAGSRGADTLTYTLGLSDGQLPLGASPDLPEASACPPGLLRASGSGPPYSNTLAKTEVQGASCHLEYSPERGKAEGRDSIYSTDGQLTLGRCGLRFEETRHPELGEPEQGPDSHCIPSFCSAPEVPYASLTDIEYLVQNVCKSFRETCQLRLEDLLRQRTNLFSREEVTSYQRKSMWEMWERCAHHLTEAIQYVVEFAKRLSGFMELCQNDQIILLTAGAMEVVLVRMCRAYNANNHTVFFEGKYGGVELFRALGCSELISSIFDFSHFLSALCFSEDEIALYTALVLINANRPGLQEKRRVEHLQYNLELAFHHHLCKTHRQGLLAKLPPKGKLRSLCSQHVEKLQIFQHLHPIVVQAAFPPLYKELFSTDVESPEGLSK
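A Gal4/UAS one-hybrid system in insect cells: metallothionein-promoter Gal4–ROR gamma fusion plus Photinus luciferase reporter. Copper sulfate 700 uM final, 20 hr ambient incubation, luminescent detection after 10 min with reagent.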
ATXN2 expr inh: Primary qHTS for Inhibitors of ATXN expression | HEK-293 ATXN2-luciferase reporter, luminescence, 24 h | Potency, µM (highest dose often 57 µM), usual class: inhibitors | 360,000 compounds, 0.72% hits | AID 1745845, 2022; note: nearly all actives have a fitted effect of over 55% in size
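qHTS (up to 57 uM final) was run with 24 h compound exposure of reporter cells at 37 °C. Each well was multiplexed: SteadyGlo luminescence measured ATXN2-luciferase expression after a fluorogenic Gly-Phe-AFC viability readout (25 uM final).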
A number is an active result; i = inactive; ? = inconclusive; nt = not tested or not shown; [ ] = another dose, or the depositor's remark. Calls come from the whole dose curve; as a rule, active = well fitted curve in the direction sought with a large enough effect; inconclusive = small, poorly fitted or top-dose-only effect, or another doubt; inactive = no such curve, though single readings can be large; an effect the other way counts as inactive or inconclusive.

SMILES | TGFb SMAD3 inh | HepG2 viability | VP16 counter | S2 tox | RORgamma inh | ATXN2 expr inh
COc1ccc(CCNc2ncnc3c2oc2ccccc23)cc1OC | ? | i | 1µM | nt | ? | 28.2µM
CCCNC(=S)NNC(=O)c1cc(-c2cccnc2)nc2ccccc12 | i | i | i | i | ? | i
C/C(=N\Nc1cc(N2CCCCC2)nc(C)n1)c1ccc(Br)cc1 | 10µM | 16µM | 6.3µM | i | ? | ?
O=C(Nc1nc2c(F)cc(F)cc2s1)c1ccc2c(c1)OCCO2 | nt | i | nt | nt | nt | nt
COc1cc(/C=N/NC(=S)Nc2cccc(Cl)c2C)ccc1OCC(=O)N1CC(C)OC(C)C1 (configuration not stated) | ? | i | 2.51µM | ? | 1.58µM | i
Cc1cccc(N=Nc2ccc(O)c3ncccc23)c1 | ? | i | 0.035µM | 10µM | 0.11µM | i
Cc1nc(Nc2ccc(C(=O)O)cc2)nc(Nc2ccc(C(=O)O)cc2)c1[N+](=O)[O-] | i | i | i | ? | ? | nt
Cc1cc(Cl)nc2ccccc12 | i | i | nt | nt | nt | nt
Oc1cccc2cc(Nc3ccccc3)cnc12 | 3.55µM | i | nt | ? | nt | 7.08µM
COc1ccccc1Nc1nc(NCCO)c2ccccc2n1 | nt | nt | i | nt | i | nt
Oc1ccc(Nc2nc(N3CCCC3)c3ccccc3n2)cc1 | ? | 11µM | ? | ? | i | ?
COc1ccc(/C=C/C(=O)NCC2Cc3cccc(-c4nc(C)cnc4C)c3O2)cc1OC (configuration not stated) | nt | nt | nt | i | nt | nt
COCCCN1C(=O)C(CC(=O)NC2CC2)CC(C(=O)N(C(C)C)C(C)C)=C1C (configuration not stated) | i | i | nt | i | nt | i
Cc1cc(C)n(CC(=O)N/N=C/c2cccc([N+](=O)[O-])c2)n1 | i | i | i | ? | i | i
O=C(Nc1nc2ccccc2[nH]1)c1ccc(F)c(S(=O)(=O)N2CCOCC2)c1 | i | i | ? | i | 14µM | i
CN(C)c1ccc(/C=C/c2ccc3ccccc3[n+]2[O-])cc1 | i | i | nt | nt | nt | nt
OC(c1cccc(Cl)c1)c1nc(-c2cccc3cccnc23)cs1 (configuration not stated) | i | i | nt | i | nt | i
CC1=C(C(=O)N(C)C)CC(CC(=O)NCCCN(C)C)C(=O)N1CCCN1CCCC1=O (configuration not stated) | i | i | nt | i | nt | i
O=S(=O)(c1ccc(NC(=S)NCCC(c2ccccc2)c2ccccc2)cc1)N1CCOCC1 | ? | i | i | ? | i | ?
O=C(Nc1ccccc1O)C(c1ccccc1)c1ccccc1 | ? | i | 16µM | i | ? | i
Clc1ccc(CCNC(c2cccc(Cl)c2)c2nnc(-c3ccccc3)o2)cc1 (configuration not stated) | i | i | nt | i | nt | i
O=C(Nc1ncc(Cc2ccccc2)s1)c1cccs1 | ? | i | ? | ? | i[10 µM] | i
Cc1occc1C(=O)N/N=C/c1ccc[nH]1 | i | i | nt | i | nt | i
CS(=O)(=O)c1ccc(C(=O)OCC(=O)Nc2cc(C(F)(F)F)ccc2Cl)cc1[N+](=O)[O-] | 8.9µM | i | nt | nt | nt | nt
N#CCNC(=O)c1ccc(-c2ccnc(Nc3ccc(N4CCOCC4)cc3)n2)cc1 | nt | nt | nt | nt | nt | 19µM
SMILES | TGFb SMAD3 inh | HepG2 viability | VP16 counter | S2 tox | RORgamma inh | ATXN2 expr inh
O=C(c1ccc(Br)cc1)c1cc([N+](=O)[O-])ccc1N1CCOCC1 | ? | i | i | ? | i | nt
COc1ccc(NC(=O)c2nc[nH]c2C(=O)N[C@H](C)c2ccccc2)cc1 | ? | i | 7.9µM | i | 6.3µM | i
CC(=O)Nc1ccc(NC(=O)CSc2ccc(-c3ccc4c(c3)OCO4)nn2)cc1 | i | i | i | i | i | i
O=C(NC(=S)NNC(=O)c1ccccc1O)c1ccccc1 | i | i | i | i | 11.2µM | ?
Fc1cc(F)cc(NC(=S)Nc2ccccc2N2CCOCC2)c1 | i | i | i[10 µM] | i | 12.6µM | i
CC(C)(CC(=O)c1ccccc1)CC(=O)c1ccccc1 | i | i | nt | ? | nt | i
C=CCOC(=O)C1=C(C)NC(SCC)=C(C#N)C1c1ccc(Cl)cc1 (configuration not stated) | 13µM | i | i | ? | i | 16µM
Cc1cccc(NC(=O)c2cccc(C(=O)Nc3cccc(C)c3)c2)c1 | i | i | i | i | i | i
CCn1cc(C(=O)O)c(=O)c2cc(F)c(N3CCN(C(=S)NC(=O)c4ccccc4)CC3)cc21 | i | i | i | i | i | i
C[n+]1ccc(/C=C/c2cc[n+](C)c3ccccc23)c2ccccc21 | 7.1µM | i | nt | nt | nt | nt
N#CC(=C(O)COC(=O)CCC1CCCCC1)c1nc2ccccc2[nH]1 | i | i | nt | nt | nt | 20µM
C=CC[C@@H](CC(=O)N[C@H](CO)Cc1ccccc1)C(=O)NCCOC(=O)[C@@H](CC=C)CC(=O)OC(C)(C)C | i | i | nt | i | nt | i
O=C(Nc1ccc(-c2nc3ccccc3o2)cc1)c1cc(-n2cnnc2)ccc1Cl | i | i | ? | ? | ? | ?
CC1=CC2=NC(=O)/C(=C/c3cccn3Cc3ccccc3)C(=N)N2O1 | i | i | ? | i | 13µM | i
Cc1ccc(S(=O)(=O)Nc2cc(C)cn(Cc3ccc(F)cc3)c2=O)cc1 | i | i | 18µM | i | ? | i
CC(=O)Nc1ccc(/C(C)=N/Nc2nc(Nc3ccccc3)nc(N3CCOCC3)n2)cc1 | i | i | ? | nt | 10µM | i
CCc1cc(C(=O)Cc2ccc(F)cc2)c(O)cc1O | ? | i | ? | i | i | i
COc1ccc2nc(C)cc(Sc3nc4ccccc4s3)c2c1 | ? | i | ? | i | 14.1µM | i
O=S(=O)(NCC(c1cccs1)S(=O)(=O)c1ccccc1)c1ccc(F)cc1 (configuration not stated) | 3.98µM | i | nt | nt | nt | nt
CCCc1ccc(Oc2c(-c3ccc(O)c(C)c3O)n[nH]c2C)cc1 | ? | i | ? | ? | 18µM | i
O=C(c1ccc(-c2cc(Cl)ccc2Cl)o1)N1CCOCC1 | i | i | i | i | i | i
COC(=O)c1ccc(C(NC(=O)OCc2ccccc2)/C(I)=C/[C@@H](C)C(=O)NCC2CC2)cc1 (some centres not stated) | nt | nt | i | nt | ? | nt
COc1ccc(S(=O)(=O)N2CCN(C(=O)C3CC(=O)N(c4ccccc4F)C3)CC2)cc1OC (configuration not stated) | i | i | nt | ? | nt | nt
Fc1ccc(NC(=S)NN2CCOCC2)cc1Cl | i | i | ? | i | 2.8µM | i
Cc1ccc(N2CC(C(=O)OCC(=O)Nc3c(C)cccc3C)CC2=O)cc1 (configuration not stated) | i | i | nt | i | nt | nt
C(=C\c1ccccc1)/CN1CCN(c2ncnc3c2oc2ccccc23)CC1 | ? | i | 18µM | ? | ? | i
NC(=O)C1CCN(C(=O)c2cc(Cl)c3c(c2)OCCO3)CC1 | i | i | nt | i | nt | i
O=C(CCCn1c(=S)[nH]c2ccccc2c1=O)NCCSCc1ccccc1 | i | i | i[10 µM] | i | 13µM | i
